Compounds without any hit were thinned out: in the full panel of roughly 79,000, 15% have a hit. Rule as the data show it: active = growth inhibition above about 70%; inactive = the rest.
Legend:
[1] = NCI Yeast Anticancer Drug Screen. Data for the rad50 strain (AID 155);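 also: 0% = growth of vehicle-only cultures of the same strain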; settings: S. cerevisiae rad50 strain growth inhibition; at 50.0 µM; stronger effect = higher value
Procedure, shortened: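 Relative growth inhibition (compound vs vehicle) was measured in yeast with a defined repair-gene alteration.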

[2] = NCI Yeast Anticancer Drug Screen. Data for the mec2-1 strain (AID 157); settings: S. cerevisiae mec2-1 strain, at 50.0 µM, stronger effect = higher value
Procedure, shortened: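 Each compound was tested on mec2-1 yeast, a strain altered in DNA damage repair or cell cycle control. Growth inhibition is reported relative to vehicle.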

[3] = NCI Yeast Anticancer Drug Screen. Data for the sgs1 mgt1 strain (AID 161);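 also: 0% = growth of cultures given vehicle only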; settings: S. cerevisiae sgs1 mgt1 strain, at 50.0 µM, stronger effect = higher value
Procedure, shortened: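 Test agents were incubated with a DNA-repair-mutant yeast strain. Growth was then read and compared against vehicle-treated controls.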

[4] = NCI Yeast Anticancer Drug Screen. Data for the cln2 rad14 strain (AID 165);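 also: 0% = growth equal to vehicle treated cultures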; settings: S. cerevisiae cln2 rad14 strain, at 50.0 µM, stronger effect = higher value
Procedure, shortened: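 Test compounds were added to cln2 rad14 yeast cultures; inhibition of growth was then determined by comparison with vehicle treatment.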

[5] = NCI Yeast Anticancer Drug Screen. Data for the bub3 strain (AID 167); settings: S. cerevisiae bub3 mutant strain, at 50.0 µM, stronger effect = higher value
Procedure, shortened: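 Screening used yeast with an engineered genetic alteration affecting cell cycle control. Compound-exposed cultures were compared with vehicle cultures, and reduced growth was taken as inhibition.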

[6] = NCI Yeast Anticancer Drug Screen. Data for the mlh1 rad18 strain (AID 175); settings: S. cerevisiae mlh1 rad18 strain growth inhibition; at 50.0 µM; stronger effect = higher value
Procedure, shortened: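 Inhibition values reflect reduced growth of mutant yeast versus vehicle-treated controls following compound exposure; the mutations affect DNA damage repair.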

Measured: growth inhibition

CC1C(c2ccccc2)=C(c2ccccc2)C(c2ccccc2)=C(c2ccccc2)C1c1ccccc1 (stereo unspecified)
inactive: [1] 27.6% | [2] -19.8% | [3] 2.6% | [4] -5.55% | [5] -1.2% | [6] -10.7%

CN(C)C1=Nc2ccccc2C(=S)N2CSCC12 (stereo unspecified)
inactive: [1] -29% | [2] -37.1% | [3] -16.9% | [4] -12.2% | [5] -63.8% | [6] -20.3%

O=[N+]([O-])c1ccc(C=NC23CC4CC(CC(C4)C2)C3)cc1
inactive: [1] -8.05% | [2] -11.1% | [3] -0.35% | [4] 14.2% | [5] 5.55% | [6] -3.9%

CCO[Si](OCC)(OCC)c1ccccc1
inactive: [1] -28.7% | [2] -21.3% | [3] -10.7% | [4] -5.85% | [5] -14.5% | [6] -15.8%

Nc1nc2nc(-c3ccccc3)[nH]c2c(=O)[nH]1
inactive: [1] -3.7% | [2] 6.75% | [3] -0.15% | [4] -52.2% | [5] -15.1% | [6] -12.4%

c1ccc(CN2CCCNCC2)cc1
inactive: [1] 9.55% | [2] -1.4% | [3] -0.25% | [4] -11.8% | [5] 4.7% | [6] -0.05%

Nc1cccc(CC(N)C(=O)O)c1 (stereo unspecified)
inactive: [1] -1.95% | [2] -5.55% | [3] -8.7% | [4] -44.1% | [5] -4.5% | [6] 1.7%

O=S(=O)(c1ccc(NC(=S)NCc2ccco2)cc1)N1CCCCC1
inactive: [1] 46% | [2] 5.6% | [3] 42.1% | [4] 38.3% | [5] 28.9% | [6] 25.6%

CCOC(=O)NC(OCCN(C)C)(C(F)(F)F)C(F)(F)F
inactive: [1] -32.4% | [2] 25.9% | [3] -53.5% | [4] 3.3% | [5] -4.15% | [6] 31.1%

O=P1(c2ccccc2)C(c2ccccc2)=CC=C1c1ccccc1
inactive: [1] 23.4% | [2] 9.8% | [3] 18.1% | [4] 6.6% | [5] 12.3% | [6] 31.2%

Cn1ccc2c3ccsc3ccc21
inactive: [1] 21.8% | [2] 6.35% | [3] 4.55% | [4] -5.5% | [5] 4.3% | [6] 1.05%

Cc1nc(-c2ccccc2)cc2c1c(=O)oc1ccccc12
inactive: [1] -14.7% | [2] -30.6% | [3] 4% | [4] 6.3% | [5] -5.4% | [6] -8.55%

CC(C)(C)c1ccc(O)c(CNCCO)c1
inactive: [1] 21.1% | [2] -6.65% | [3] -3.25% | [4] -28.1% | [5] 3.9% | [6] 8.05%

c1ccc(COc2ccc3c(c2)CN(Cc2ccccc2)CO3)cc1
inactive: [1] -21.1% | [2] -28.9% | [3] 33.6% | [4] -18.6% | [5] 62.2% | [6] -9.1%

CCN(CC)CCOc1cc(C)ccc1C(C)C
inactive: [1] -6.05% | [2] -12.6% | [3] 2.95% | [4] -32% | [5] -8.1% | [6] 26.4%

Clc1ccccc1NCSC1=NCCS1
inactive: [1] 5.95% | [2] -15.8% | [3] 3.9% | [4] -19.6% | [5] -3.85% | [6] 20.8%

CCOC(=O)c1c(NN)n[nH]c1C
inactive: [1] 8.95% | [2] 13.2% | [3] 24.4% | [4] 4% | [5] 7.1% | [6] 8.85%

Cc1cc(-c2cc(C)c(N)cc2S(=O)(=O)O)c(S(=O)(=O)O)cc1N
inactive: [1] -12.3% | [2] -23.4% | [3] -1.2% | [4] -3.2% | [5] 5.8% | [6] 1.15%

c1ccc(NCNC2Nc3ccccc3N2)cc1
inactive: [1] -25.9% | [2] -13.2% | [3] 12.3% | [4] -3.35% | [5] -20.6% | [6] 11.6%

CC1=NC(=Cc2ccc(O)cc2)C(=O)N1n1c(-c2ccccc2)nc2ccccc2c1=O
inactive: [1] -4.7% | [2] -10.3% | [3] -5.35% | [4] 2.6% | [5] -10.8% | [6] 3.45%

O=C(CSc1nnc(Cc2ccccc2)o1)Nc1ccc([N+](=O)[O-])cc1
inactive: [1] 11.2% | [2] 15.1% | [3] 5.65% | [4] 10.5% | [5] 19% | [6] -7.15%

Reference: PubChem BioAssay (NCI)
